Experimental findings from PubChem BioAssay AID488890 (Southern Research Specialized Biocontainment Screening …, 2010) are described below.

In all, about 320,000 compounds went through this assay and about 1,300 (0.41%) were called active. Roughly 3% stayed inconclusive and do not appear here. No rule for the calls is given here. These entries were drawn from the full list. Entries with a potency or affinity are not part of this list.

The assay is described as follows: growth inhibition of non-replicating M. tuberculosis (AID 488890).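 Also: plate controls were DMSO cells for no effect and high antibiotic wells for full effect.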 As to conditions: Mycobacterium tuberculosis non-replicating, at 25 µM, stronger effect = higher value.
On to `CCOC(=O)Oc1ccc2oc(C)c(C(=O)OCCOC)c2c1`, for which the inhibition (as a rule, the drop in the measured response relative to a control, in per cent) was found to be 61.6%.
The value for `COCCOC(=O)c1c(C)oc2ccc(OC(=O)c3c(OC)cccc3OC)cc12` was 0.6%; that for `CC(Oc1cc(Cl)ccc1Cl)C(=O)N/N=C\c1ccnn1C` (stereo not drawn) was 10.1%.
The value for `O=C(C[n+]1cc(-c2ccc(Cl)cc2)n2c1CCCCC2)c1ccccc1` was -12.8%; that for `CC1CCC(C(C)C)C(OC(=O)C[n+]2cc(-c3ccc(Cl)cc3)n3c2CCC3)C1` (stereo not drawn) was 49.4%.
The result for `CSc1nnc(-c2ccccc2)o1` reads 17.4%.
For the compound `Cn1c(SC2=CS(=O)(=O)c3ccccc32)nc2ccccc21`, the inhibition worked out at 58%.
The value for `O=C(O)CSc1nnc(-c2ccccc2)o1` was -5.91%.
The value for `Cc1cc(C)nc(SC2=CS(=O)(=O)c3ccccc32)n1` was -0.38%; that for `CC(C)c1ccc(N(C(=O)c2snc(C(N)=O)c2N)C(C(=O)NC2CCCC2)c2ccncc2)cc1` (stereo not drawn) was 15.7%.
The value for `COc1ccccc1-c1cc(C(F)(F)F)nc(NCc2cccs2)n1` was 13.2%.
As for `Cc1ccc(C(=O)N/C(=C\c2cn(C)c3ccccc23)C(=O)OCCN(C)C)cc1`, the inhibition came to 1.18%.
The result for `CCOC(=O)C1CCN(C(=O)C(C)Oc2ccc(C(=O)c3ccccc3)cc2)CC1` (stereo not drawn) reads 28.6%; that for `COc1cc(-c2ccc3oc(-c4ccsc4)cc(=O)c3c2)cc(OC)c1OC`, 72.1%; that for `Cc1ncc([N+](=O)[O-])n1CC(=O)Nc1ccc(F)cc1F`, -8.21%.
The result for `CN(Cc1ccccc1)C(=O)Nc1ccc(Cl)cc1` reads 48.8%; that for `O=C1N=c2ccccc2=C1c1sc(=S)n(Cc2ccccc2Cl)c1O`, -18.1%.
The value for `CCOC(=O)c1ccc(-n2nc(C)cc2C)cc1` was 13.4%; that for `Cc1cc(C)n(-c2ccc(C(=O)OC(C)C)cc2)n1` was 5.09%.
Consider `CCOc1cc2c(cc1OCC)-n1cccc1C(c1ccccc1F)NC2` (stereo not drawn), for which the inhibition turned out to be 19.4%.
The value for `CS(=O)(=O)Cc1ccc(C(=O)N2CCCC2c2cccs2)cc1` (stereo not drawn) was 0.57%.
Regarding `O=C(NC1CCCc2c1cnn2-c1cc(F)cc(F)c1)c1ccccn1` (stereo not drawn), the inhibition was 25.6%.
As to `O=C(NC1CCCc2c1cnn2-c1cc(F)cc(F)c1)c1ccncc1` (stereo not drawn), the inhibition turned out to be 4.39%.
The result for `CC(C)(C)OC(=O)NCCc1n[nH]c(=S)o1` reads -4.45%; that for `CSc1nc(O)c(N=Nc2ccc(F)cc2F)c(=O)[nH]1`, 13.2%.
The value for `CCSc1nnc(C(N)Cc2ccccc2)o1` (stereo not drawn) was 42.5%; that for `O=C(CSc1nnc(CNC(=O)c2ccco2)o1)Nc1ccccc1` was -9.27%.
As to `O=C(CSc1nnc(CNC(=O)c2ccco2)o1)c1ccccc1`, the inhibition is 17.8%.
The value for `CCSc1nnc([C@@H](N)Cc2ccccc2)o1` was 4.66%; that for `CN1CCN(c2ccc(NC(=O)COc3cccc4ccccc34)cc2)CC1` was 47.4%.
The result for `COc1ccc(C2Sc3nncn3N2Cc2ccc(C#N)cc2)cc1` (stereo not drawn) reads 0.03%; that for `C[C@H](NC(=O)OCc1ccccc1)C(=O)NNC(=O)[C@H](C)NC(=O)OCc1ccccc1`, 2.12%.
The result for `C[C@H](NC(=O)OCc1ccccc1)c1nnc([C@H](C)NC(=O)OCc2ccccc2)o1` reads 4.86%.
Turning to `Cc1ccc(C(=O)NNC(=O)CCC(=O)Nc2cc(C)on2)cc1`, the inhibition worked out at 3.14%.
The value for `CCOCC(=O)Nc1ccc(OCc2ccccc2)cc1` was 17.7%; that for `CC(C)NC(=O)COc1ccc(OCc2ccccc2)cc1` was 62.9%.
The value for `Cc1nc(SCCc2ccccc2)[nH]c(=O)c1C` was 49.5%.
The result for `CC1=C(C(=O)Nc2ccc(C)cc2C)C(c2ccc(C)o2)NC(=O)N1` (stereo not drawn) reads -0.04%.
For `COc1cccc(C(=O)CN(C(=O)c2ccc(Cl)cc2Cl)N2C(=O)c3ccccc3C2=O)c1`, the inhibition was -6.55%.
The result for `O=C(O)c1ccc(CNCc2ccc(Cl)cc2)cc1` reads 9.88%.
The value for `Cn1cnc([N+](=O)[O-])c1Cl` was -10.2%; that for `Cc1cccc(Sc2c([N+](=O)[O-])ncn2C)c1` was 22.6%.
In the case of `N#Cc1ccc(OCC(=O)NCCN2CCOCC2)cc1`, the inhibition came to 2.06%.
The result for `CCOC(=O)C1(CCc2ccccc2)CCN(Cc2cnc(N(C)C)s2)CC1` reads 3.68%.
The value for `Clc1ccccc1CSc1nncn1NC/C=C/c1ccccc1` was 19.6%; that for `CC(C(=O)NC1CCCc2ccccc21)N1C(=O)C2CCCCC2C1=O` (stereo not drawn) was -6.5%; that for `COc1ccc(N2CCN(CCCNC(=O)Nc3ccccc3)CC2)cc1` was 38.1%.
The result for `COc1ccc(NC(=O)NCCN2CCN(c3cccc(Cl)c3)CC2)cc1` reads 31.4%.
Take `CC1(C)CC(=O)C2=C(C1)N(c1ccc(F)cc1)C(=O)C2(O)C(F)(F)F` (stereo not drawn): the inhibition is -0.41%.
The value for `Cc1cc(C(=O)Nn2cnc3ccccc3c2=O)ccc1[N+](=O)[O-]` was -2.65%.
The result for `Cn1c(=O)c([N+](=O)[O-])c(NCCc2ccccc2)c2ccccc21` reads 30.3%; that for `CC(C)c1c(C(=O)N/N=C/c2ccc(OCc3ccc(F)cc3)cc2)nnn1-c1nonc1N`, 1.61%; that for `CC(CN1CCCC1)OC(=O)C(c1ccccc1)c1ccccc1` (stereo not drawn), 10.8%.
The value for `CCOc1ccc(C(O)C(CN2CCOCC2)c2ccccc2)cc1` (stereo not drawn) was -1.32%; that for `CCCCOc1ccc(C(O)C(CN2CCCCC2)c2ccccc2)cc1` (stereo not drawn) was 12.8%; that for `CCC(C(=O)c1ccc(O)cc1)c1ccccc1` (stereo not drawn) was 21.7%.
`CCOC(=O)C(CN1CCCC1)c1ccccc1` (stereo not drawn): the inhibition turned out to be 4.41%.
For the compound `CCOc1ccc(C(=O)C(c2ccccc2)N2CCOCC2)cc1` (stereo not drawn), the inhibition was found to be 56.8%.
Turning to `CCCOc1ccc(C(=O)C(c2ccccc2)N2CCOCC2)cc1` (stereo not drawn), the inhibition came out at 33.3%.
As to `CN(C)CC(c1ccccc1)c1ccccc1`, the inhibition was -13.3%.
The result for `CCCCN(C(=O)Cc1ccc2c(c1)OCCO2)c1c(N)n(CCC)c(=O)[nH]c1=O` reads -17.1%; that for `O=C(NCC(=O)N1CCN(C(c2ccccc2)c2ccccc2)CC1)c1ccc(Br)o1`, 13.5%.
The result for `CCOc1ccc2nc(SCC(=O)N3CCN(C(=O)c4ccco4)CC3)sc2c1` reads 28.7%; that for `C/C(=N/NC(=O)c1cnccn1)c1ccncc1`, -12.7%.
The value for `Cc1nc(Cl)c(S(N)(=O)=O)c(C)c1Cl` was -6.51%.
For the compound `CC(C)Sc1nc2[nH]ncc2c(=O)[nH]1`, the inhibition is -7.65%.
The result for `O=C(NCCO)c1ccc2c(c1)S(=O)(=O)c1ccccc1C2=O` reads -6.47%.
Turning to `Cc1ccc(S(=O)(=O)NC(=O)c2ccccc2F)cc1`, the inhibition is -3.32%.
The value for `CCCOc1cccc(C(=O)NCCNC(=O)c2ccco2)c1` was -5.82%.
The result for `N#Cc1ccccc1Cn1c(=O)n(CCC(=O)NCc2ccco2)c(=O)c2ccccc21` reads 0.99%; that for `CCC1(CC)C(=O)NN(c2ccccc2)C1=O`, -21.9%.
The value for `O=C(CCNC(=O)Cn1ccc2ccccc2c1=O)NCCN1CCc2ccccc2C1` was 19.7%; that for `O=C(C1=NN[C@@H]2C(=O)N(c3cccc(C(F)(F)F)c3)C(=O)[C@H]12)c1ccc2ccccc2n1` was -0.67%; that for `COc1ccc(C(=O)C(c2ccccc2)N2CCOCC2)cc1` (stereo not drawn) was 18.6%.
Take `COc1ccc(C(O)(C2CCCCC2)C(CN2CCCC2)c2ccccc2)cc1` (stereo not drawn): the inhibition came out at 47%.
The value for `COc1ccc(C2C(C(=O)N3CCN(c4ccccc4)CC3)c3ccccc3C(=O)N2C)cc1` (stereo not drawn) was 16.5%; that for `Cc1ccc(S(=O)(=O)N2CCCCC2C(=O)Nc2ccc(N(C)C)cc2)cc1` (stereo not drawn) was 20%; that for `Cc1cc(NC(=O)c2cccs2)n(-c2nc3ccccc3[nH]2)n1` was 76.4%.
The result for `Cc1cc(NC(=O)c2c(F)cccc2F)n(-c2nc3ccccc3[nH]2)n1` reads 76.6%; that for `Cc1cc(NC(=O)c2ccc(F)cc2F)n(-c2nc3ccccc3[nH]2)n1`, 14.7%.
The result for `COc1cccc(OC)c1C(=O)Nc1cc(C)nn1-c1nc2ccccc2[nH]1` reads 20.1%; that for `Cc1cc(Nc2ccccc2)n(-c2ccccc2)n1`, 6.71%.
Consider `CCOC(=O)C(=O)Nc1cc(C)nn1-c1nc2ccccc2[nH]1`, for which the inhibition turned out to be 73.2%.
The value for `Cc1cc(Nc2ccccc2)n(-c2ccc(Br)cc2)n1` was 66.6%.
The value for `Cc1cc(NC(=O)c2ccccc2)n(-c2nc3ccccc3[nH]2)n1` was 49.6%; that for `Cc1ccsc1C(=O)N1CCC(N2CCC(C(=O)NCC3CCCO3)CC2)CC1` (stereo not drawn) was 1.59%; that for `C[C@H](NC(=O)[C@@H]1CSC2c3ccccc3C(=O)N21)C(=O)NC1CCCC1` (stereo partly drawn) was -7.65%.
For the compound `CCc1ccc(OCC(=O)O/N=C(\N)c2ccncc2)cc1`, the inhibition was 35.7%.
The result for `COc1ccc(N2CCN(CC(O)COCc3ccccc3)CC2)cc1` (stereo not drawn) reads -6.85%.
The result for `Cc1cc(Nc2nc3ccccc3[nH]c2=O)n(-c2ccccc2)n1` reads 3.53%; that for `Cc1cc(NC(=O)CC#N)n(-c2nc3ccccc3[nH]2)n1`, -8.39%.
Regarding `Cc1cc(F)ccc1NC(=O)c1cc(S(=O)(=O)N2CCCC2)cn1C`, the inhibition was -14.1%.
The value for `O=[N+]([O-])c1ccc(-c2nc(-c3ccncc3)no2)cc1` was -0.83%; that for `O=[N+]([O-])c1cccc(-c2nc(-c3ccncc3)no2)c1` was 1.9%.
The value for `COc1ccc(Oc2cccc(Cl)c2CNC(=O)c2ccccc2C(=O)O)cc1` was 22.3%; that for `CC1=Nc2ccccc2/C1=C/c1sc(=O)n(CC(=O)N2CCCC2)c1O` was 24%; that for `CC1=Nc2ccccc2/C1=C/c1c(O)n(C)c(=O)[nH]c1=O` was 3.78%.
The result for `COc1ccc(NC(=O)CN(C)C(=O)c2ccccc2Sc2ncnc3sc(C)c(C)c23)cc1` reads 19.2%; that for `CC(C)(C)C(=O)CN1C(=O)NC(c2ccccc2)(c2ccccc2)C1=O`, 0.55%.
As for `CCCCCOC(=O)C1=C(C)Nc2ncnn2C1c1cccs1` (stereo not drawn), the inhibition was 21.8%.
The result for `COc1ccc(CNC(=O)[C@H](C)NC(=O)[C@@H]2Cc3ccccc3CN2)cc1` reads 1.37%; that for `CCNC(=O)NC(=O)C(C)OC(=O)CCCc1nc2ccccc2s1` (stereo not drawn), 65.1%; that for `CC(OC(=O)CCCSc1nc2ccccc2s1)C(=O)NC(N)=O` (stereo not drawn), 68.6%.
The value for `Cc1c(Cl)cccc1NC(=O)CSc1nncn1-c1cccnc1` was 2.49%; that for `O=c1cc(-c2ccccc2)[nH]c2ccccc12` was 14.9%; that for `O=c1nc(-c2ccccc2)c2ccccc2[nH]1` was -10.3%.
The result for `CC(C)CN(C(=O)Cn1nnc(-c2ccc(F)cc2)n1)C1CCS(=O)(=O)C1` (stereo not drawn) reads 2.71%.
Take `CCOC(=O)c1c(-c2cccc([N+](=O)[O-])c2)csc1N`: the inhibition came to 39.4%.
`CCOC(=O)c1cc(-c2cccc([N+](=O)[O-])c2)n[nH]1`: the inhibition was -6.3%.
Take `COc1cccc(C(=O)Nc2ccc(-n3nncc3C(C)(C)C)cc2)c1`: the inhibition stood at 9.74%.
The result for `COc1cccc(-n2nnnc2SCC(=O)NC2CCCC2)c1` reads 7.16%; that for `COc1cccc(Oc2nnnn2-c2ccccc2)c1`, 6.02%; that for `C=C(C(=O)Oc1ccccc1C(C)(C)C)c1ccccc1`, 36.4%.
